Screening data as filed in PubChem.
JMJD2A Tudor inh: JMJD2A Tudor domain (human) inhibition. O75164. AlphaScreen JMJD2A-Tudor / H3K4me3 peptide binding. Potency, µM (top dose mostly 114 µM), most hits filed as inhibitors. hit rate 4.4% among 390,000; also: nearly all actives have a fitted effect of over 50% in size
HP1b chromo inh: blocks HP1-beta chromodomain binding to methylated histone tails | hit rate 0.56% among 390,000 | AlphaScreen HP1-beta / biotin-H3K9me3 peptide binding | Potency, µM (titrated, usually from 114 µM), hits mostly inhibitors | AID 540317 | P83916; also: nearly all actives have a fitted effect of over 70% in size
Target sequence (P83916 whole entry, looked up): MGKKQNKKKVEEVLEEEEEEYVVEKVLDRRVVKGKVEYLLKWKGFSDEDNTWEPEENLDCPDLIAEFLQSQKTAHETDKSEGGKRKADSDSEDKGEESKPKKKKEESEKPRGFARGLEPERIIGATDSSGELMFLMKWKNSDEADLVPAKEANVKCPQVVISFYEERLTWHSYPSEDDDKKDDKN
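AlphaScreen: HP1-beta (50 nM) preformed 30 min with biotin-H3(1-18)K9me3 peptide (50 nM) in PBS pH 7.4, 0.01% Tween-20. Compound added for 30 min at RT, then streptavidin donor/nickel chelate acceptor beads (10 ug/mL) for 30 min.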
G9a inh: blocks human histone lysine methyltransferase G9a; Q96KQ7; G9a H3K9 monomethylation, AlphaScreen, 2 h; Potency, µM (doses to about 102 µM), hits mostly inhibitors; hit rate 8.8% among 350,000; AID 504332; also: nearly all actives have a fitted effect of over 75% in size
Target sequence (Q96KQ7 913-1193 limits assumed): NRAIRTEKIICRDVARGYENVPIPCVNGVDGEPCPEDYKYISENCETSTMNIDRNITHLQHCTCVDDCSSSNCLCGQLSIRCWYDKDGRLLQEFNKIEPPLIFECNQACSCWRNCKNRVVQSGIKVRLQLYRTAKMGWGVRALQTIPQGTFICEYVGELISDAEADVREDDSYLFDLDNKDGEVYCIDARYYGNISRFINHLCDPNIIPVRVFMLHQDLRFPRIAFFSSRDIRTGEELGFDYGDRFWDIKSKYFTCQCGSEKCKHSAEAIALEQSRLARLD
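Quantitative HTS format: methyltransferase activity on a biotin-tagged H3K9 peptide is measured by AlphaScreen, using a rabbit anti-monomethyl-H3K9 antibody with streptavidin donor and anti-IgG acceptor beads. Final levels are 20 nM enzyme, 500 nM peptide, 20 uM SAM; 2 h RT.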
GLS inh: blocks human kidney-isoform glutaminase activity; O94925; GLS enzymatic activity, qHTS titration; Potency, µM (highest dose often 45.5 µM), usual class: inhibitors; hit rate 0.21% among 410,000; AID 624170
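Assay buffer: 45 mM KH2PO4 pH 8.2, 0.02% Tween-20. hKGA acts on L-glutamine (1 mM solution added); product glutamate is reported by an oxidase/peroxidase Amplex Red coupling, with fluorescence taken at baseline and 30 min.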
BAZ2B block: BAZ2B (human) inhibition | Q9UIF8 | AlphaScreen BAZ2B-H3K14Ac peptide displacement | Potency, µM (titrated, usually from 114 µM), hits mostly inhibitors | hit rate 4.4% among 360,000 | AID 504333; also: nearly all actives have a fitted effect of over 60% in size
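In this displacement format the biotinylated H3(5-23) peptide acetylated at Lys14 serves as ligand at 50 nM, with BAZ2B at 50 nM in PBS pH 7.4 containing 0.01% Tween-20. Donor and acceptor beads are 10 ug/mL final.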
Numbers stand for hits; n = inactive; u = inconclusive; x = no result shown; ! = a repeat was not active; [ ] = dose if it differs, or a comment. Shown are actives, neighbours in structure and some others; about 10% of the full set was active somewhere. Calls follow the shape of the dose curve; as a rule, active = well fitted curve in the direction sought with a large enough effect; inconclusive = small, poorly fitted or top-dose-only effect, or another doubt; inactive = no such curve, though single readings can be large; an effect the other way counts as inactive or inconclusive.

SMILES | JMJD2A Tudor inh | HP1b chromo inh | G9a inh | GLS inh | BAZ2B block
O=c1c2ccccc2nc(-c2ccc([N+](=O)[O-])cc2)n1O | u | n | n | n | u
Cn1c(N)c(-c2ccccc2)c2ccc([N+](=O)[O-])cc2c1=O | u | u | 35µM | n | u
COc1ccc(C(=O)/C=C/c2ccc(O)cc2)cc1 | n | n | n | n | n
S=c1[nH]nc(C2CCCCC2)n1/N=C/c1ccccc1Br | 17.8µM | u | 7.08µM | n | n
Cc1nn(C(C)c2n[nH]c(=S)n2-c2ccc(F)cc2)c(C)c1[N+](=O)[O-] (stereo not given) | 25µM | n | 4.5µM | n | n
COc1cc(/C=C2/C(=O)ON=C2c2ccccc2)ccc1O | n | n | u | n | 50µM
Cc1cccc(N2CCN(C(=O)C3CCN(c4ncnc5c4nc4n5CCCCC4)CC3)CC2C)c1 (stereo not given) | n | n | n | n | 35µM
O=C(Nc1nc(-c2ccc(Cl)s2)cs1)c1cccs1 | n | n | 50µM | n | n
Cc1ccccc1N=Cc1cccc(O)c1O | 40µM | u | 7.9µM | u | 40µM
COc1ccc(Cn2ccnc2SCC(=O)Nc2ccccc2F)cc1 | n | n | u | n | u
Cc1ccc(C)c(Cn2c(=O)n(Cc3ccccc3)c(=O)c3c2c2cc(C)ccc2n3C)c1 | n | n | u | n | n
Cc1ccc(S(=O)(=O)NNC(=O)c2ccncc2)cc1 | 79.4µM | n | n | n | n
COCc1cc(C)nc2c1C(=O)NC(c1ccc(NC(C)=O)cc1)N2Cc1ccccc1 (stereo not given) | n | n | n | n | n
Cc1cc(OCCN2CCOCC2)ccc1C(C)C | 14µM | u | n[2.33 µM] | n | 50µM
CCC(C)(C)n1nnnc1C(c1cc2cccc(C)c2[nH]c1=O)N1CCCC1 (stereo not given) | n | n | 11µM | n | n
Cc1cccc(-n2c(=S)[nH]c3sc4c(c3c2=O)CCc2ccccc2-4)c1 | u | 7.08µM | u | 10µM | u
C/C(CCC(C)C)=N\NC(=S)Nc1cc(S(=O)(=O)N2CCOCC2)ccc1N1CCOCC1 | n | n | 25µM | n | n
O=C(Nc1ccc(Cl)cc1)Nc1ccccc1Sc1ncc([N+](=O)[O-])s1 | u | n | x | n | 28µM
O=c1c(C=Nc2ccc(Cl)cc2)c[nH]n1-c1cccc(Cl)n1 | 25µM | n | n[12.7 µM] | n | n
COc1ccc2c(=O)c3c(=O)n(Cc4ccccc4)c(C(C)C)nc3oc2c1 | n | n | x | n | x
CC1(Cc2cccc(C(F)(F)F)c2)C(=O)Nc2c(Cl)ccc(Cl)c21 (stereo not given) | x | x | x | n | x
CC1=CSC2=NC(=O)/C(=C\c3cccn3-c3ccccc3)C(=N)N12 | u | n | n | n | n
COc1ccc(C(=O)c2sc(Nc3cc(Cl)ccc3C)nc2N)cc1OC | 22.4µM | n | n | n | u
Cc1ccc(C(=O)Nc2ccc(C(=O)OCc3cc(=O)n4c5c(sc4n3)CCCC5)cc2)cc1 | n | n | n[12.7 µM] | n | n
COc1ccc(S(=O)(=O)Cc2ccc(C(=O)N3CCN(c4ccccc4F)CC3)o2)cc1 | n | n | n | n | n
SMILES | JMJD2A Tudor inh | HP1b chromo inh | G9a inh | GLS inh | BAZ2B block
CN(C1CCCC1)C1CCN(C(=O)CNC(=O)/C=C/c2ccccc2)CC1 | n | n | n | n | n
Cn1c(Nc2ccc(F)cc2)nc2ccccc21 | n | n | x | n | n
CCc1ccc(OCCNc2cc(N3CCNC(C)C3)ccc2[N+](=O)[O-])cc1 (stereo not given) | 40µM | u | n[2.33 µM] | n | 35µM
O=S(=O)(Nc1cccnc1)c1ccccc1 | 50.1µM! | n | n | n | n
COc1ccc(-c2nsc(SCC(=O)NCC3CCCO3)n2)cc1 (stereo not given) | n | n | 7.9µM | n | n
O=C(NCc1ccccn1)c1cc(-c2ccc(-c3ccccc3)cc2)nc2ccccc12 | u | n | 3.2µM | n | u
O=C(NC1CCCCC1)c1n[nH]c2c1CC(c1ccccc1)CC2 (stereo not given) | n | n | n[2.33 µM] | n | n
COc1ccc(C(=O)Nc2ccccc2N2CCCC2)cc1S(=O)(=O)N1CCOCC1 | n | n | 10µM | n | n
O=C(NCCN1CCCCC1)c1ccc2c(c1)OCCO2 | n | n | n | n | n
[O-]/C(=C(\C(=S)Nc1ccc(Cl)cc1)[n+]1ccccc1)c1ccc(OC(F)F)cc1 | u | n | 11.2µM | n | u
CC(C)(CN1CCc2ccccc2C1)NS(=O)(=O)c1ccccc1 | 3.2µM | u | 10µM | n | n
CC(=O)Nc1ccc(S(=O)(=O)Nc2ccc(C(=O)NCC(=O)O)cc2)cc1 | n | n | 20µM | n | n
Cc1cc(O)c2c(c1O)C(=O)c1c(O)cc(C)c(O)c1C2=O | x | x | n[2.33 µM] | x | x
CCN(CC)c1ccc(/C=N/Nc2nc3ccccc3[nH]2)cc1 | 56µM | u | u | n | 10µM
CN1c2ccccc2-c2nc3ccccc3n2C1c1ccccn1 (stereo not given) | n | n | 50µM | n | u
Cc1cc(C)cc(-n2c(SCC(=O)N3CCCC3)nc3c([nH]c4ccccc43)c2=O)c1 | n | n | n | n | n
O=C(Nc1ccc2oc(-c3ccncc3)nc2c1)c1ccc(F)cc1 | u | n | n | n | 50µM
Cc1ccc(Nc2nnc(SCC(=O)NC3CCCc4ccccc43)s2)cc1 (stereo not given) | n | n | 79µM | n | n
CCN(CCCNC(=O)CCNC(=O)Cn1cnc2ccccc2c1=O)c1cccc(C)c1 | n | n | u | n | n
Cc1cc2c(s1)c1cnn(Cc3ccc(C(C)C)cc3)c(=O)c1n2C | n | x | x | x | x
CC[n+]1c(-c2ccc(C)cc2)csc1Nc1c(C)n(C)n(-c2ccccc2)c1=O | u | u | 8.91µM | n | u
O=C(Nc1ccccc1Cl)C(Cl)C(=O)c1ccccc1 (stereo not given) | n | n | 40µM | u | u
CCCNC(=O)C1(C)CCCN(C(=O)Cc2ccc3ccccc3c2)C1 (stereo not given) | x | x | x | n | x
O=C(c1ccco1)N(CCCN1CCOCC1)c1nc(-c2ccc(Cl)cc2)cs1 | n | n | u | n | n
O=C(Nc1ccccc1)[C@@H]1[C@@H]2C(=O)N(c3ccc(F)cc3)C(=O)[C@@H]2[C@H]2C=CC=NN21 | n | n | x | n | n
CCN(CC)c1ccc(CNc2ccc(Br)cn2)cc1 | u | n | u | n | 22µM
CCOC(=O)/C=C1\SCC(=O)N1CC(=O)NC(C)c1ccccc1 (stereo not given) | n | n | n | n | n
c1ccc(-n2ncc3c(NCCN4CCCCC4)ncnc32)cc1 | n | n | 45µM | n | u
O=C(O)c1ccc(N/N=C/c2cc3ccccc3nc2Cl)cc1 | n | n | u | n | n
